Results on 104 compounds are retold here after ChEMBL document CHEMBL3988442, “University of Dundee, Small-Polar-MMV Screening Library” (2021).

SMILES strings stand for the structures. The campaign covered roughly 48,000 compounds. About 13,000 (27%) showed an effect of 50% or more. Some of the results follow.

For this assay, the system named is Wolbachia pipientis. Briefly: Anti-Wolbachia Cell-Based Screen. The class given is functional. Conditions: 5 µM. Also on record: scale not given: in the data most compounds retested in dose-response had high values.
For the compound `COc1ccc(-c2nnc([C@H]3CCN(CC(C)(C)C)C3)o2)cc1`, the “Percent Effect” value worked out at 4.195%.
Next, `CC(=O)c1cccc(OCCCC(=O)N(C)C2CCN(C)CC2)c1`: -6.579%; `CCn1c(CN(C)C)nnc1C1CCN(c2nccc(NC)n2)CC1`: -2.442%.
Next, `O=C(CNC(=O)C1CC1)NCCOc1cccc(Cl)c1Cl`: 3.053%; `COc1ccc(CSCC(O)CO)c(Cl)c1` (centres undefined): -5.402%; `Cc1cccc(CN2CCc3[nH]nc(C(=O)N(C)C)c3C2)n1.O=C(O)C(F)(F)F`: -6.855%.
`CCc1nc(CN2CCCN(c3ncnc4sccc34)CC2)no1`: the “Percent Effect” value is reported as -94.29%.
In the case of `Cn1cc(N2C(=O)C[C@@H]3[C@@H]2CCN3C(=O)c2ccco2)cn1`, the “Percent Effect” value was -4.812%.
Next, `Cc1nnc(NCc2ccc(Cl)cc2)o1`: -6.045%; `Cc1nccn1C1CCCN(C(=O)c2ccc(-n3cccn3)nc2)C1` (centres undefined): 122%.
Next, `COc1cccc(S(=O)(=O)NC(=O)c2c(C)noc2C(C)C)c1`: -5.099%.
Next, `CC(C)N1CCc2onc(Cn3cccn3)c2C1`: -7.292%; `CCC1CN(CC(=O)N2CCN(C(C)=O)CC2)CCN1CCOC` (centres undefined): 107.2%; `O=C(NCc1cccnc1-n1cncn1)c1cc(Cl)ccn1`: 106.2%.
As for `Cc1cc(C)n(CC2CN(CCOc3cccc(F)c3)CCO2)n1` (centres undefined), the “Percent Effect” value is recorded as -4.27%.
Next, `COc1cc2ccccc2cc1C(=O)N1CCCC(c2nncn2C)C1` (centres undefined): 138.9%.
Next, `O=C(O)c1ccccc1-c1ccc(CN2CCC(CO)C2)cc1` (centres undefined): 100.7%; `O=C(CCc1ccncc1)NCc1csc(Br)c1`: 90.69%.
As for `CCN1CCc2cc(C(=O)N(C)C)c(NCC3CC3)nc2CC1`, the “Percent Effect” value was 103.3%.
Next, `O=C1NCCN1C1CCN(Cc2nc(-c3ccoc3)no2)CC1`: 0.168%; `CC(c1nnc(-c2cccs2)o1)N1CCn2c(nnc2C2CC2)C1` (centres undefined): -4.966%.
Next, `Cc1ccc(C(=O)NCC(C)Cn2cccn2)c(=O)[nH]1` (centres undefined): -11.2%; `Cc1ccc(NC(=O)NC(C)c2nc[nH]n2)cc1Cl` (centres undefined): -5.292%; `Cc1ccsc1CN(Cc1ccccn1)CC(C)C`: -7.102%.
Next, `COCCc1ncc(CN2C[C@@H](C(=O)O)[C@H](C(C)C)C2)cn1`: -10.49%; `CCOc1ccc(-c2ccnc(C)n2)cc1C(=O)O`: -6.535%.
Turning to `CN1CCC(N2CCCC(C(=O)N3Cc4ccccc4C3)C2)CC1` (centres undefined), the “Percent Effect” value was 88.48%.
Next, `CS(=O)(=O)NC[C@H]1Cn2c(-c3ccc(Cl)cc3)cnc2CO1`: -25.96%.
Next, `CC1CCCN(C(=O)CNC(=O)c2ccoc2)C1` (centres undefined): 104.6%; `CC(=O)NCc1ccc(C(=O)N2CCCc3c(F)ccc(C)c32)o1`: -10.88%; `Cc1nn(C)c(C)c1C1CCCN1c1ncnc2c1CCC2` (centres undefined): 10.31%.
Next, `OCc1ccc(OCC(F)(F)F)cc1`: 0.2216%; `Cn1cc(C(=O)N2CCCCC2CCc2ccc(O)cc2)cn1` (centres undefined): -2.601%; `CCn1ccc(C(=O)NCCCN2CCOCC2)n1`: -2.896%.
In the case of `CS(=O)(=O)CC1CCCN(c2ncnc3c2Cc2ccccc2OC3)C1` (centres undefined), the “Percent Effect” value is reported as 8.787%.
As to `Cc1ccc(N2N=C(C(N)=O)S(=O)(=O)c3cccnc32)cc1`, the “Percent Effect” value was 70.93%.
With `O=C(N1CCOCC1)N1C[C@@H]2OCCN(C(=O)c3ccco3)[C@@H]2C1`, the “Percent Effect” value is on record as -0.4256%.
Next, `O=C(c1ccsc1)N1C[C@@H]2CCN(C(=O)c3cscn3)[C@@H]2C1`: 98.94%.
Next, `O=C(O)C(F)(F)F.c1cnc(N2Cc3nccn3CC(COc3cccnc3)C2)nc1` (centres undefined): 111.9%; `CN(C)C(=O)N1CCOCC2(CCN(c3ccccn3)C2)C1.O=C(O)C(F)(F)F` (centres undefined): -12.67%.
In the case of `COc1cc(N2CCCC(c3nccn3Cc3cscn3)C2)nc(N)n1` (centres undefined), the “Percent Effect” value was 2.098%.
Next, `Cc1c(C(=O)N2CCCN(S(C)(=O)=O)CC2)cnn1C`: 116.6%; `CCNc1cc2c(nn1)CCN(C(=O)c1cc3c(s1)CCOC3)C2`: 6.196%.
In the case of `Cc1ccc(N2CC[C@@H]3[C@@H]2CCN3C(=O)Cc2ccsc2)nn1.O=C(O)C(F)(F)F`, the “Percent Effect” value came out at 97.7%.
Next, `CC(=O)N1CCC(c2cccc(NC3CCOCC3)n2)CC1`: 84.73%.
Next, `Cc1cnn(CC2CCCN2CC(=O)N(C)Cc2cnn(C)c2)c1` (centres undefined): -0.6585%; `CC(=O)Nc1nc(COc2nc(C)no2)cs1`: -3.939%.
Next, `CNS(=O)(=O)c1cccc(C(C)NCc2ccsc2)c1` (centres undefined): -13.31%; `CO[C@H]1CCN(S(=O)(=O)c2cn(C)cn2)[C@H]1Cc1cnn(C)c1.O=C(O)C(F)(F)F`: -3.902%.
For `Cc1ccccc1-n1cc(-c2ccnc(NC(CO)C(C)C)n2)cn1` (centres undefined), the “Percent Effect” value is -0.3825%.
With `O=C(CCN1CCc2cncnc2C1)N1CCc2sccc2C1`, the “Percent Effect” value was -13.17%.
Next, `O=C1CC(NS(=O)(=O)N2CCOCC2)CN1Cc1ccccc1` (centres undefined): 1.886%.
Next, `CC1CCCCN1C(=O)c1nc2c(n1C(C)C)CCN(C(=O)C1CC1)C2` (centres undefined): -21.18%; `CCOc1ccc(C#N)cc1NCC(=O)NC(=O)Nc1ccccc1`: 91.19%.
Next, `CC(C)Cc1cc(NC(=O)c2cc(Cl)c[nH]2)n(C)n1`: 97.83%; `Cc1nc(CN2CCCC(Nc3ncnc4ccsc34)C2)no1` (centres undefined): 36.74%.
On to `Cc1ccc(OCCC(=O)N(C)CC(=O)Nc2cc(C)on2)c(C)c1`, for which the “Percent Effect” value was 1.593%.
Next, `CN(CCCc1cnn(C)c1)C(=O)Nc1cccc2[nH]nnc12`: -5.738%; `CCc1cnc(CN(C)C2CCN(CCS(C)(=O)=O)C2)o1` (centres undefined): -2.122%.
For the compound `Cc1ccc(CNC(=O)c2oc3ccccc3c2CN(C)C)n1C`, the “Percent Effect” value was determined as -0.2654%.
Next, `CCOC(C)C(=O)N(C)C1CCN(c2ccc(OC)cc2)CC1` (centres undefined): -2.729%; `O=C(C(CNCc1ccsc1)c1ccccc1)N1CCOCC1` (centres undefined): 2.12%.
Take `Cc1nccn1CC1CCCN1S(=O)(=O)Cc1ccccc1` (centres undefined): the “Percent Effect” value is given as -11.24%.
In the case of `CCCC(=O)NC(C(=O)OC)c1cc(F)ccc1F` (centres undefined), the “Percent Effect” value is given as 95.91%.
Next, `CS(=O)(=O)N1CC[C@H]2O[C@H](C(=O)NCc3cccnc3)CC[C@H]21`: -7.533%.
On to `Cc1cccc(CN2CC3(CCNCC3)OCC2=O)n1`, for which the “Percent Effect” value is listed as -5.931%.
Consider `COc1cccc2c1OCC(CNc1ccc(C)nn1)C2` (centres undefined), for which the “Percent Effect” value stood at -0.7094%.
For the compound `CCc1nnc(CNCC2CCN(CC(O)c3ccccc3)CC2)o1` (centres undefined), the “Percent Effect” value was 1.305%.
Next, `Cc1cc(C(=O)NCC(O)CN2CCCC2=O)ccc1F` (centres undefined): -5.14%; `CCc1cc(C)c(C(=O)N2CCCC(c3nnn[nH]3)C2)o1` (centres undefined): 6.83%; `O=C1NCc2ccccc2CC12CCN(Cc1ccccc1Cl)CC2`: 119.1%.
Regarding `CNc1ncc(CN(C)C(=O)CCc2[nH]nc3c2CCCC3)cn1`, the “Percent Effect” value is listed as 98.75%.
For the compound `Cc1ccc(C(=O)N2CCC3(CCCN(c4ncc(F)cn4)C3)C2)cn1.O=C(O)C(F)(F)F` (centres undefined), the “Percent Effect” value is reported as 104%.
Next, `CCN(C(=O)CN1CCCC1c1cc(C)no1)c1ccccc1C` (centres undefined): -1.91%; `O=C(O)C(F)(F)F.O=C(c1ncccn1)N1C[C@H]2CCC[C@@]2(COCc2cccnc2)C1`: 0.3809%; `CO[C@H]1CN(C(C)C)C[C@@H]1NC(=O)c1cc(-c2ccccc2F)n[nH]1`: -41.59%.
Consider `O=C(NCC1CCCO1)c1nc2c(s1)CCCN2c1ncccn1` (centres undefined), for which the “Percent Effect” value is given as 95.9%.
Next, `CCc1cc(N2CCN(c3cnccn3)CC2)n2nc(C)c(C)c2n1`: 6.49%.
In the case of `Cc1cc(NC(=O)CN2CCn3c(nnc3C3CC3)C2)no1`, the “Percent Effect” value is on record as -12.55%.
Next, `CCOc1ccc(NC2CCN(C(C)C)C2=O)cn1` (centres undefined): -21.57%.
Next, `CC(C)(C)c1ncc2c(n1)CN(C(=O)c1ccc(-n3cnnn3)cc1)C2`: -15.52%; `CC(C)C(C)(C#N)NC(=O)Cn1cc(-c2ccccc2)cn1` (centres undefined): -4.052%; `Cc1nc(N2Cc3cnn(Cc4ccc(F)cc4)c3C2)no1`: -13.57%.
Next, `Cc1c(CN2CCc3[nH]cnc3C2C(=O)O)[nH]c2ccc(F)cc12` (centres undefined): 4.217%; `CN(Cc1ccncn1)C(=O)c1cccc(CCC(C)(C)O)c1`: -19.37%.
Consider `COc1cc(C(=O)NS(=O)(=O)c2cccc(C#N)c2)cc(Cl)c1OC`, for which the “Percent Effect” value is reported as 0.151%.
As for `Cn1nc(C(C)(C)C)cc1NC(=O)CSc1nnc[nH]1`, the “Percent Effect” value turned out to be -11.13%.
Next, `c1ccc2oc(CCCN3CCCC3Cn3cncn3)nc2c1` (centres undefined): -5.809%.
Consider `CN1CCN(Cc2cn3c(n2)CN(C(=O)c2ccccn2)CC3)CC1.O=C(O)C(F)(F)F.O=C(O)C(F)(F)F.O=C(O)C(F)(F)F`, for which the “Percent Effect” value was 6.364%.
Next, `CCC(CC)NCC(c1ccccn1)N1CCOCC1` (centres undefined): 8.316%.
Next, `CC(C)(C)C(O)CN1CCN(C(=O)COCC2CC2)CC1` (centres undefined): -3.893%.
Next, `O=S(=O)(c1ccc(-c2nc3c([nH]2)CCNC3)cc1)N1CCCC1`: -8.56%; `O=C(c1cccc(Cn2ccnc2)c1)N1CCCC(n2ccnc2)C1` (centres undefined): 0.5166%; `Cc1ccc(CN2CCC3(CC2)C(=O)N(CCO)CCN3C)o1.O=C(O)C(F)(F)F.O=C(O)C(F)(F)F`: 5.189%.
In the case of `Cc1ccccc1NC(=O)N1CC[C@@H]2CN(C)S(=O)(=O)[C@@H]2CC1`, the “Percent Effect” value is -6.47%.
Next, `CCOC1CCC2(CCN(C(=O)c3c[nH]cn3)CC2)c2ccccc21` (centres undefined): 107.8%; `Cc1ccc(OCC(C)NS(=O)(=O)N(C)C)cc1` (centres undefined): -6.618%.
Regarding `Cc1ccc2c(c1)OC(C)(C)CC2NC(=O)C1CCN(S(C)(=O)=O)CC1` (centres undefined), the “Percent Effect” value is recorded as -7.671%.
Take `CSCc1noc(CN2CCC3(CC2)CC(=O)N(CC=C(C)C)C3)n1`: the “Percent Effect” value is 10.72%.
With `O=C(NCCn1nc2ccccn2c1=O)c1cc[nH]n1`, the “Percent Effect” value is on record as 8.097%.
Consider `Cc1noc(C)c1CNC(=O)N1CCN(Cc2cscn2)CC1`, for which the “Percent Effect” value is reported as -4.059%.
Next, `CN(C)C(=O)NCC1CC2(CO1)CN(c1nncs1)C2` (centres undefined): 109.2%; `C=C(C)COc1cccc(C(=O)NC(C)c2nnn[nH]2)c1` (centres undefined): 104.4%; `CCCS(=O)(=O)NCCc1ncc(C)s1`: 113.4%.
